PubChem BioAssay (NCATS)
Unmarked numbers belong to inactive results. Inconclusive results are not listed. A call without a number means that no potency is given here. Calls of active or inactive are those of the source. Unless noted, calls come from the whole dose curve; as a rule, active = well fitted curve in the direction sought with a large enough effect; inconclusive = small, poorly fitted or top-dose-only effect, or another doubt; inactive = no such curve, though single readings can be large; an effect the other way counts as inactive or inconclusive.

What was measured:
[1] = target: Glucocorticoid receptor (Homo sapiens) (UniProt P04150); experiment: GR-GFP Redistribution (AID 450;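 active = compounds whose dose series gives a full or clear partial fitted curve of increased nuclear translocation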; note: potency is the fitted concentration of half-maximal effect); conditions: U2OS GR-GFP nuclear translocation, laser cytometry, 2 h
[2] = target: Glucocorticoid receptor (Homo sapiens) (UniProt P04150); experiment: GR-EFC Redistribution (AID 451; calls by dose curve; note: potency is the fitted concentration of half-maximal effect); conditions: CHO-K1 GR-EFC translocation, beta-gal luminescence, 2 h
In short: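 Translocation of GR-ED fusion to nuclear EA restores b-gal, read by luminescence after 1 h room-temperature detection. Engineered CHO-K1 biosensor cells, 1,000/well, exposed 2 h at 37 C to titrations up to 46 uM final.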

[3] = target: Mitogen-activated protein kinase 10 (Mus musculus) (UniProt Q61831); experiment: JNK3 AlphaScreen Assay (AID 530; active = well fitted curve in either direction with a large enough effect, not every such curve was filed as active;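 note: kinase came from lysate of stimulated human HepG2 cells; signal reports phosphorylation of biotinylated GST-cJun 1-79 at Ser73 with 10 µM ATP; series mostly up to about 57 µM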)
In short: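 qHTS titrations with 15 min compound pre-incubation before adding ATP (10 uM final). Read-out: AlphaScreen of Ser73-phosphorylated biotin-GST-cJun using HepG2 lysate JNK3 activated by IL-1β and TNFα.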

[4] = target: Ubiquitin carboxyl-terminal hydrolase 1 (Homo sapiens) (UniProt O94782); experiment: Inhibitors of USP1/UAF1: Pilot qHTS (AID 504865);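 note: rhodamine fluorescence freed from ubiquitin-rhodamine substrate followed over time; top concentration of the series differs between compounds; nearly all actives have a fitted effect of over 35% in size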
In short: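 Kinetic fluorescence assay: 1nM USP1/UAF1, 15 min compound preincubation, then 150nM Ub-Rho; 480/540 nm.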

[5] = target: DNA dC->dU-editing enzyme APOBEC-3G (Homo sapiens) (UniProt Q9HC16); experiment: qHTS for inhibitors of Vif-A3G interactions: Validation (AID 588379)
In short: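 Yellow fluorescence (Ex 488, Em 500-530) of Vif-coexpressing HeLa A3G-eYFP cells, scanned by Acumen cytometer, reports blocked A3G degradation. Cells plated at 700/well overnight at 37 deg C before compound addition, then a further overnight compound incubation at 37 deg C.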

[6] = system: Zika virus NS2B-NS3 protease; experiment: Primary screen GU AMC qHTS for Zika virus inhibitors (AID 1347154); note: nearly all actives have a fitted effect of over 70% in size
In short: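 Fluorogenic AMC-substrate cleavage by noncovalent NS2B-NS3 protease complex (25 nM, pH 8.0 Tris buffer with Tween 20) followed for 15 minutes at room temperature (~20% conversion). Percent inhibition from ex340/em450 signal change, fitted by 4-parameter Hill equation.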

[7] = Primary qHTS for small molecule stabilizers of the endoplasmic reticulum resident proteome: Secreted ER Calcium Modulated Protein (SERCaMP) assay (AID 1508630)
In short: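 The SH-SY5Y reporter protocol was run at 3 concentrations up to 38.3 uM (primary) or 11 concentrations (follow-up): 16 h compound, 100 nM thapsigargin for 4 h, then extracellular luciferase luminescence.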

[8] = target: Cytochrome P450 1A2 (Homo sapiens) (UniProt P05177); experiment: p450-cyp1a2 (AID 410; calls by dose curve; note: potency is the fitted concentration of half-maximal effect)
In short: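 Luminescent demethylation readout: Luciferin-ME (100uM, equal to Km) turned over by 20nM CYP1A2 for 60 min at room temperature after NADPH regeneration addition, following 10 min compound preincubation. Normalization used 57 uM furafylline as full inhibition.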

[9] = target: 3',5'-cyclic-AMP phosphodiesterase 4B (Homo sapiens) (UniProt Q07343); experiment: qHTS Assay for Inhibitors of PDE-IV (AID 607; active = well fitted activation curve with a large enough effect in the main read-out, with a control signal flat, not every such curve was filed as active)
In short: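 ACTOne HEK293 cells carry a modified cAMP-gated CNG channel and express endogenous PDE4; plated 1000 cells/well, compounds up to 22.9 uM final. Membrane-potential dye fluorescence (ex 535/em 590) was read; parental cells received 10 uM forskolin + 100 uM RO 20-1724.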

[10] = target: Cytochrome P450 3A4 (Homo sapiens) (UniProt P08684); experiment: qHTS Assay for Activators of Cytochrome P450 3A4 (AID 885); note: nearly all actives have a fitted effect of over 65% in size
In short: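 CYP3A4 activity: Luciferin-PPXE O-dealkylation, 25uM substrate, 200mM KPO4, RT throughout. Read-out is luciferase luminescence; higher values reflect activation.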

[11] = target: Cytochrome P450 2D6 (Homo sapiens) (UniProt P10635); experiment: qHTS Assay for Inhibitors and Substrates of Cytochrome P450 2D6 (AID 891); note: potency is the fitted concentration of half-maximal effect; nearly all actives have a fitted effect of over 60% in size
In short: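 Luminescent read-out of luciferin formed by 5 nM human CYP2D6 demethylating 30 uM Luciferin-ME EGE (Km level) over 60 min at room temperature after NADPH regeneration addition. Data normalized to full inhibition by 1.43 uM quinidine.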

[12] = target: Cytochrome P450 2C19 (Homo sapiens) (UniProt P33261); experiment: qHTS Assay for Inhibitors and Substrates of Cytochrome P450 2C19 (AID 899); note: potency is the fitted concentration of half-maximal effect; nearly all actives have a fitted effect of over 60% in size
In short: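 Reactions contain 5nM enzyme, 10uM Luciferin-H EGE (KM) and 50mM KPO4; compound preincubates 10 min at 37C, NADPH regeneration starts turnover for 60 min. Luminescence after detection reagent gives activity.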

[13] = target: Cytochrome P450 3A4 (Homo sapiens) (UniProt P08684); experiment: qHTS Assay for Inhibitors and Substrates of Cytochrome P450 3A4 (AID 884); note: series mostly up to about 57 µM; nearly all actives have a fitted effect of over 50% in size
In short: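 Luminescent readout of luciferin produced by CYP3A4 (20 nM) dealkylation of Luciferin-PPXE, 25 uM (its KM). NADPH-driven reaction ran 60 min at RT after 10 min compound preincubation; data scaled to 57 uM ketoconazole as 100% inhibition.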

Chain of Glucocorticoid receptor (Homo sapiens) (P04150 whole entry, looked up, the tested form may be a part): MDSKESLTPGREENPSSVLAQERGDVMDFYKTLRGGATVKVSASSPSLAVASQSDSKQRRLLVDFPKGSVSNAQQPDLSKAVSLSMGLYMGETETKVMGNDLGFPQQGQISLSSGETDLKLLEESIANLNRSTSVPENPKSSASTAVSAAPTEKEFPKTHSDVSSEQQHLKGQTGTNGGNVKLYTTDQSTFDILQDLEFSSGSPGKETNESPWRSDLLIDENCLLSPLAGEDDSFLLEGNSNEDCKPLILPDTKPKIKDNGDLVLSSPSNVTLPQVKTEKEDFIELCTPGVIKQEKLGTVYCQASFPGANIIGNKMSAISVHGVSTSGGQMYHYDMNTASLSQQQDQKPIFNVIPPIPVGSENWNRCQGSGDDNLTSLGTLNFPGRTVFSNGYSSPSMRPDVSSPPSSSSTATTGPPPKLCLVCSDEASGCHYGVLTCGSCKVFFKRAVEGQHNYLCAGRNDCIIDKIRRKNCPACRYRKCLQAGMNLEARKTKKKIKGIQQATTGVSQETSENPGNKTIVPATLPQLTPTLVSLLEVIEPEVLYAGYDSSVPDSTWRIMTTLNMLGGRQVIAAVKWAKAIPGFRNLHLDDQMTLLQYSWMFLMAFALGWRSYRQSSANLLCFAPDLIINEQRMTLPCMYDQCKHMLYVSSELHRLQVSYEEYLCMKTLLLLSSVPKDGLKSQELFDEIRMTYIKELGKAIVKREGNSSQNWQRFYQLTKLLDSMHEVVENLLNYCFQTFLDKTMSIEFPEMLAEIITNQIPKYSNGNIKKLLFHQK
Chain of DNA dC->dU-editing enzyme APOBEC-3G (Homo sapiens) (Q9HC16 whole entry, looked up): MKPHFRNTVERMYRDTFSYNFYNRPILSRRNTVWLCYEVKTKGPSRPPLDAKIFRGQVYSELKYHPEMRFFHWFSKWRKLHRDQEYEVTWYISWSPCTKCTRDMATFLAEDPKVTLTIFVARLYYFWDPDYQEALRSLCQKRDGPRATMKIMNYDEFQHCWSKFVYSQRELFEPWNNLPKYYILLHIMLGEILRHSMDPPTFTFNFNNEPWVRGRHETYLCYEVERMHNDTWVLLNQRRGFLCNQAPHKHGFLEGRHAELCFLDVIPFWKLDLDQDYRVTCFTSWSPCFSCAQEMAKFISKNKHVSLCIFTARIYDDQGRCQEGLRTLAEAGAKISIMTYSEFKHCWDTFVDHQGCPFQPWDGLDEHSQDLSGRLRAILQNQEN
Chain of Cytochrome P450 1A2 (Homo sapiens) (P05177 whole entry, looked up): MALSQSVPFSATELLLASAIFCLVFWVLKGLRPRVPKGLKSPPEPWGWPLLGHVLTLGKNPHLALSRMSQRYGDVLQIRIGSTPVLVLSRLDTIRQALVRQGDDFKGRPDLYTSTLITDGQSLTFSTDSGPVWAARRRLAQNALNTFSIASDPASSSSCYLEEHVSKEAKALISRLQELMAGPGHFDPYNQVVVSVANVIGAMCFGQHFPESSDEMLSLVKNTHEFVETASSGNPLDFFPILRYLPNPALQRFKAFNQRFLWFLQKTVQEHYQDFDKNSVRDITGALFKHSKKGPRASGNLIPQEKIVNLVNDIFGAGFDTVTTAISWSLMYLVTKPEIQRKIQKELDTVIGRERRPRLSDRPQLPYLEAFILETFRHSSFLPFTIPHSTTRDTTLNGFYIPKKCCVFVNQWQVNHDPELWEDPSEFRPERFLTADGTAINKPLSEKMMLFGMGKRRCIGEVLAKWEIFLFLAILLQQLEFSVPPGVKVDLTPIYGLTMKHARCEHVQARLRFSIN
Chain of Cytochrome P450 3A4 (Homo sapiens) (P08684 whole entry, looked up): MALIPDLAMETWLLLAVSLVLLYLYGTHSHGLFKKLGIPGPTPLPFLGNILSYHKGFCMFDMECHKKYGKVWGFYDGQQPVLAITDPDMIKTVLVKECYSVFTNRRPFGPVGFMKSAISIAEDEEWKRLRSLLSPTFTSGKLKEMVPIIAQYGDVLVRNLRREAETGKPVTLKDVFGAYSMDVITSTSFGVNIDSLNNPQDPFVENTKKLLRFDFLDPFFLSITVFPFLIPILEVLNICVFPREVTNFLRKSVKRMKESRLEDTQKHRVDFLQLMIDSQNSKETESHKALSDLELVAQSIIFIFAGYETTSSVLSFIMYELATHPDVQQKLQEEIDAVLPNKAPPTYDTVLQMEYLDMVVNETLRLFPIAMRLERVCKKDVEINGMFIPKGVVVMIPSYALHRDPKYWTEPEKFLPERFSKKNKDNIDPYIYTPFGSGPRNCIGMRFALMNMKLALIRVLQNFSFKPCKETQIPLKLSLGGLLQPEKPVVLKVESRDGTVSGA
Chain of 3',5'-cyclic-AMP phosphodiesterase 4B (Homo sapiens) (Q07343 whole entry, looked up): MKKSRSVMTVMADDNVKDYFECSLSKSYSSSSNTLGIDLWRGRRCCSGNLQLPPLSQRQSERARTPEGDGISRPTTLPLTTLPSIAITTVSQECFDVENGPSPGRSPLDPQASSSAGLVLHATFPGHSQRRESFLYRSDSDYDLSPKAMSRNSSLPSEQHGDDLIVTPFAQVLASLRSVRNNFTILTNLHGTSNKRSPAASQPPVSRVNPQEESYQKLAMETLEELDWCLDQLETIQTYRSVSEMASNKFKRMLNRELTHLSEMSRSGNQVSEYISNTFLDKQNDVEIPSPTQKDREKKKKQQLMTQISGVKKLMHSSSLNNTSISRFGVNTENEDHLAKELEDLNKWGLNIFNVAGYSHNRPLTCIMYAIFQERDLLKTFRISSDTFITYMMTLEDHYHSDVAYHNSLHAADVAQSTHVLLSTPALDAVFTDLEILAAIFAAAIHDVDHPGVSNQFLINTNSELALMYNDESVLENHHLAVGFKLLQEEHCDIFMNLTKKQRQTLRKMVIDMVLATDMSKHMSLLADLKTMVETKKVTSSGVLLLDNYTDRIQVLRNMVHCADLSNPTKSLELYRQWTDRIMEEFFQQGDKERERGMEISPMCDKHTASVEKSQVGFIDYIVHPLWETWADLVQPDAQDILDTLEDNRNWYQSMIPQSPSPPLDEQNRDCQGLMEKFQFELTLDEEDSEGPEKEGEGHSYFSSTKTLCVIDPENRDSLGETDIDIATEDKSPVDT
Chain of Ubiquitin carboxyl-terminal hydrolase 1 (Homo sapiens) (O94782 whole entry, looked up): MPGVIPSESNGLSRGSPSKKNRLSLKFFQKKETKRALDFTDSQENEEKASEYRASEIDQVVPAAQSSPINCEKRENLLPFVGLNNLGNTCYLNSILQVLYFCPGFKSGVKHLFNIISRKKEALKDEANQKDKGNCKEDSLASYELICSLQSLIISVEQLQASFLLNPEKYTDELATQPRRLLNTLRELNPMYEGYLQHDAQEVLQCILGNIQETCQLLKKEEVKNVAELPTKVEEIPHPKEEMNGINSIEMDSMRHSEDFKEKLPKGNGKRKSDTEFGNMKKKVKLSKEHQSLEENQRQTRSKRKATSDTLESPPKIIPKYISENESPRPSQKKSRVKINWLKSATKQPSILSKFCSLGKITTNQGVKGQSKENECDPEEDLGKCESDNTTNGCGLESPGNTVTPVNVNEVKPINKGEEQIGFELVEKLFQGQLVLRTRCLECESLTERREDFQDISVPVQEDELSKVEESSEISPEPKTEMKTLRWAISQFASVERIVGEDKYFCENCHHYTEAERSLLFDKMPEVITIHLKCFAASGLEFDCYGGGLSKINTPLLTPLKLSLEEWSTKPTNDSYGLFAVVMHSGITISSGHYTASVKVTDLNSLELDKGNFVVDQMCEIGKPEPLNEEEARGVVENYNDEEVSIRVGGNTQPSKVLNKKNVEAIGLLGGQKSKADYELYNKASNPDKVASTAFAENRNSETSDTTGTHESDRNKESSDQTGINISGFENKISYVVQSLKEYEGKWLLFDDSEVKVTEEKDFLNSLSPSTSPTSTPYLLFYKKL
Chain of Cytochrome P450 2D6 (Homo sapiens) (P10635 whole entry, looked up): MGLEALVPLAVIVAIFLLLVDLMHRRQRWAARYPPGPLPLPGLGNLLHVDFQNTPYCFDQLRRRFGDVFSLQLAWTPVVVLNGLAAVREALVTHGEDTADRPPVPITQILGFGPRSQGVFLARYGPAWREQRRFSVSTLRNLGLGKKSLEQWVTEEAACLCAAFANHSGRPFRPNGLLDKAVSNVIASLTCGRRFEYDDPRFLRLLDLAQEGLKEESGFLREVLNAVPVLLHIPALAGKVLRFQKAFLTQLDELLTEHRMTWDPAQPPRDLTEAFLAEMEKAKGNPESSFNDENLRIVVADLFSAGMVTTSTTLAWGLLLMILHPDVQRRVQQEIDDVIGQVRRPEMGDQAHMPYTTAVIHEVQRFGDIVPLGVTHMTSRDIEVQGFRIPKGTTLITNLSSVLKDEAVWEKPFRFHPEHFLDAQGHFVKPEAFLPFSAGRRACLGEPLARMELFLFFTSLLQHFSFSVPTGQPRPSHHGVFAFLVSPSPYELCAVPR
Chain of Cytochrome P450 2C19 (Homo sapiens) (P33261 whole entry, looked up): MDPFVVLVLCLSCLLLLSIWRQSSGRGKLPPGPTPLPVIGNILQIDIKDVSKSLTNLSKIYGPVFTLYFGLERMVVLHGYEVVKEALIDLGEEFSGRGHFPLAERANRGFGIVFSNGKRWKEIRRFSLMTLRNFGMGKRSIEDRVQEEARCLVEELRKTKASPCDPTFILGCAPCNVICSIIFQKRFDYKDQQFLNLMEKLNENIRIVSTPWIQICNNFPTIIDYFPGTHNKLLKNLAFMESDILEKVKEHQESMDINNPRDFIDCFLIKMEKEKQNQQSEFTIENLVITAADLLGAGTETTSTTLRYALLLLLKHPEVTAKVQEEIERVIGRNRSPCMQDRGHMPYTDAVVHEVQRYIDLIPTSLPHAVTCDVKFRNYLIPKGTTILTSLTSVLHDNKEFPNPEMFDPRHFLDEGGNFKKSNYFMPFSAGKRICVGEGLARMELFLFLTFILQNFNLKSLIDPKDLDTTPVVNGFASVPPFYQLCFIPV

SMILES | Potency [1] [µM] | Potency [2] [µM] | Potency [3] | Potency [4] | Potency [5] | Potency [6] | Potency [7] | Potency [8] | Potency [9] | Potency [10] | Potency [11] | Potency [12] | Potency [13]
C[C@H](O)CO[C@H]1[C@H]2O[C@H]3[C@H](O)[C@@H](O)[C@@H](O[C@H]4[C@H](O)[C@@H](O)[C@@H](O[C@H]5[C@H](O)[C@@H](O)[C@@H](O[C@H]6[C@H](O)[C@@H](OC[C@H](C)O)[C@@H](O[C@H]7[C@H](O)[C@@H](OC[C@H](C)O)[C@@H](O[C@H]8[C@H](O)[C@@H](O)[C@@H](O[C@@H]([C@@H]1O)[C@@H](CO)O2)O[C@@H]8CO)O[C@@H]7CO)O[C@@H]6CO)O[C@@H]5CO)O[C@@H]4CO)O[C@@H]3CO | > 46 | > 46 | inactive | inactive | inactive | inactive | inactive |  |  |  |  |  | 
C#CCCCCCCCCCCCCCCCC(=O)O | > 46 |  |  |  | inactive | inactive | inactive | 6.31 µM (active) | inactive |  |  |  | 
NC1=NCCCC1 | > 46 | > 46 | inactive | inactive | inactive | inactive | inactive |  | inactive |  |  |  | 
N=C(N)S/C=C\C(=O)O | > 46 | > 46 | inactive |  | inactive | inactive | inactive |  |  |  |  |  | 
CC#CCOC(=O)C1=CCCN(C)C1 | > 46 | > 46 | inactive | inactive | inactive | inactive | inactive |  | inactive |  |  |  | 
Cc1nc2ccc(NC(=O)Nc3ccnc4cccnc34)cc2o1 | > 46 | > 46 |  |  | inactive | inactive | inactive | 1 µM (active) | inactive | inactive |  |  | 
O=C1C(=O)N(Cc2ccc(Cl)c(Cl)c2)c2ccccc21 | > 46 | > 46 |  |  | inactive | inactive | inactive | 12.6 µM (active) |  | inactive | 3.98 µM (active) |  | 
CS(=O)(=O)Nc1ccc([N+](=O)[O-])cc1OC1CCCCC1 | > 46 | > 46 |  |  | inactive | inactive | inactive | 3.98 µM (active) |  | inactive | 0.0501 µM (active) | 0.0794 µM (active) | 
CCOC(=O)C1=C(C)NC(c2ccccc2)=C(C(=O)OCc2ccc([N+](=O)[O-])cc2)[C@@H]1C#Cc1ccccc1 | > 46 | > 46 | inactive |  | inactive | inactive | inactive |  | inactive |  |  |  | 
O=C(NC1CCN(Cc2ccccc2)CC1)c1ccc(I)cc1 | > 46 | > 46 | inactive | inactive | inactive | inactive | inactive |  | inactive |  |  |  | inactive
